Numbering of substitutions follows the chain as printed.
Key:
Assay in all cases: PBM; 200 nM protein, PBS
Details in all cases: dsDNA, one strand shown
PAX4 [1] = target: T1, PAX4 (Homo sapiens, UniProt O43316 9-242, R200K)
T1 sequence: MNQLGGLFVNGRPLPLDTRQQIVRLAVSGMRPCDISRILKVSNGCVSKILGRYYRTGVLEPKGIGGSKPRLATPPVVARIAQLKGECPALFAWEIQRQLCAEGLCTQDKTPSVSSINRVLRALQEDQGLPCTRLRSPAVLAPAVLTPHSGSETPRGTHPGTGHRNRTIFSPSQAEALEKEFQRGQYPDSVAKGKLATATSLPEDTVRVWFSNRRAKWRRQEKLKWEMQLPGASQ

PAX4 [2] = target: T2, PAX4 (Homo sapiens, UniProt O43316 9-242)
T2 sequence: T1 sequence with K192R

PAX4 [3] = target: T3, PAX4 (Homo sapiens, UniProt O43316 9-242, R200Q)
T3 sequence: T1 sequence with K192Q

PAX4 [4] = target: T4, PAX4 (Homo sapiens, UniProt O43316 9-242, F177V)
T4 sequence: T1 sequence with F169V, K192R

PAX4 [5] = target: T5, PAX4 (Homo sapiens, UniProt O43316 9-242, F177Y)
T5 sequence: T1 sequence with F169Y, K192R

PAX4 [6] = target: T6, PAX4 (Homo sapiens, UniProt O43316 9-242, R227W)
T6 sequence: T1 sequence with K192R, R219W

VAX1 [7] = target: VAX1 (Homo sapiens, UniProt Q5SQQ9 86-172)
VAX1 [8] = target: VAX1 (Homo sapiens, UniProt Q5SQQ9 86-172, T142I)
VAX1 [9] = target: VAX1 (Homo sapiens, UniProt Q5SQQ9 86-172, K157R)
PROP1 [10] = target: PROP1 (Homo sapiens, UniProt O75360 56-141)
PROP1 [11] = target: PROP1 (Homo sapiens, UniProt O75360 56-141, R99H)
PROP1 [12] = target: PROP1 (Homo sapiens, UniProt O75360 56-141, F88S)
Sequence of PROP1 (Homo sapiens, UniProt O75360 56-141, F88S) (O75360 56-141 F88S): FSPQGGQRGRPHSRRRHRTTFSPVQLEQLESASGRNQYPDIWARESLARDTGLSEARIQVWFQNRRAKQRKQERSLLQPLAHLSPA

Sequence of VAX1 (Homo sapiens, UniProt Q5SQQ9 86-172, K157R) (Q5SQQ9 86-172 K157R): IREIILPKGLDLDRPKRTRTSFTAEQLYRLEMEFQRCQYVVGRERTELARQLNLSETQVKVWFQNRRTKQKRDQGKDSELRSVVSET
Sequence of VAX1 (Homo sapiens, UniProt Q5SQQ9 86-172, T142I) (Q5SQQ9 86-172 T142I): as the sequence (Q5SQQ9 86-172 K157R) above, with T57I, R72K counted along it
Sequence of VAX1 (Homo sapiens, UniProt Q5SQQ9 86-172) (Q5SQQ9 86-172): as the sequence (Q5SQQ9 86-172 K157R) above, with R72K counted along it
Sequence of PROP1 (Homo sapiens, UniProt O75360 56-141, R99H) (O75360 56-141 R99H): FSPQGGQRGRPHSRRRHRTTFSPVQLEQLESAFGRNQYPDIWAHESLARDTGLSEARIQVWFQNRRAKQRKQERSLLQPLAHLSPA
Sequence of PROP1 (Homo sapiens, UniProt O75360 56-141) (O75360 56-141): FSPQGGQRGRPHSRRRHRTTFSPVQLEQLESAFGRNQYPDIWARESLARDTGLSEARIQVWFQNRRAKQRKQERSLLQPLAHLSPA

AGGCCGCC
binding signal (PAX4 [1]): 9.08 upbm affinity estimate (log intensity, higher = more binding, comparable within an allelic series)
binding signal (PAX4 [2]): 9.11 upbm affinity estimate (log intensity, higher = more binding, comparable within an allelic series)
binding signal (PAX4 [3]): 9.15 upbm affinity estimate (log intensity, higher = more binding, comparable within an allelic series)
binding signal (PAX4 [4]): 9.15 upbm affinity estimate (log intensity, higher = more binding, comparable within an allelic series)
binding signal (PAX4 [5]): 9.1 upbm affinity estimate (log intensity, higher = more binding, comparable within an allelic series)
binding signal (PAX4 [6]): 9.22 upbm affinity estimate (log intensity, higher = more binding, comparable within an allelic series)

ATTAGCTA
binding signal (PAX4 [1]): 11.4 upbm affinity estimate (log intensity, higher = more binding, comparable within an allelic series)
binding signal (PAX4 [2]): 11.7 upbm affinity estimate (log intensity, higher = more binding, comparable within an allelic series)
binding signal (PAX4 [3]): 11.4 upbm affinity estimate (log intensity, higher = more binding, comparable within an allelic series)
binding signal (PAX4 [4]): 10.2 upbm affinity estimate (log intensity, higher = more binding, comparable within an allelic series)
binding signal (PAX4 [5]): 10.6 upbm affinity estimate (log intensity, higher = more binding, comparable within an allelic series)
binding signal (PAX4 [6]): 10.6 upbm affinity estimate (log intensity, higher = more binding, comparable within an allelic series)

CAGGCAGG
binding signal (PAX4 [1]): 9.45 upbm affinity estimate (log intensity, higher = more binding, comparable within an allelic series)
binding signal (PAX4 [2]): 8.98 upbm affinity estimate (log intensity, higher = more binding, comparable within an allelic series)
binding signal (PAX4 [3]): 9.63 upbm affinity estimate (log intensity, higher = more binding, comparable within an allelic series)
binding signal (PAX4 [4]): 9.47 upbm affinity estimate (log intensity, higher = more binding, comparable within an allelic series)
binding signal (PAX4 [5]): 9.56 upbm affinity estimate (log intensity, higher = more binding, comparable within an allelic series)
binding signal (VAX1 [7]): 7.2 upbm affinity estimate (log intensity, higher = more binding, comparable within an allelic series)
binding signal (VAX1 [8]): 7.22 upbm affinity estimate (log intensity, higher = more binding, comparable within an allelic series)
binding signal (PAX4 [6]): 9.49 upbm affinity estimate (log intensity, higher = more binding, comparable within an allelic series)
binding signal (VAX1 [9]): 7 upbm affinity estimate (log intensity, higher = more binding, comparable within an allelic series)

CTTCGTTC
binding signal (PAX4 [1]): 9.33 upbm affinity estimate (log intensity, higher = more binding, comparable within an allelic series)
binding signal (PAX4 [2]): 9.37 upbm affinity estimate (log intensity, higher = more binding, comparable within an allelic series)
binding signal (PAX4 [3]): 9.51 upbm affinity estimate (log intensity, higher = more binding, comparable within an allelic series)
binding signal (PAX4 [4]): 9.56 upbm affinity estimate (log intensity, higher = more binding, comparable within an allelic series)
binding signal (PAX4 [5]): 9.5 upbm affinity estimate (log intensity, higher = more binding, comparable within an allelic series)
binding signal (PAX4 [6]): 9.58 upbm affinity estimate (log intensity, higher = more binding, comparable within an allelic series)

ACTAATTC
binding signal (PAX4 [1]): 11.6 upbm affinity estimate (log intensity, higher = more binding, comparable within an allelic series)
binding signal (PAX4 [2]): 12.1 upbm affinity estimate (log intensity, higher = more binding, comparable within an allelic series)
binding signal (PAX4 [3]): 11.8 upbm affinity estimate (log intensity, higher = more binding, comparable within an allelic series)
binding signal (PAX4 [4]): 10.4 upbm affinity estimate (log intensity, higher = more binding, comparable within an allelic series)
binding signal (PAX4 [5]): 10.9 upbm affinity estimate (log intensity, higher = more binding, comparable within an allelic series)
binding signal (PAX4 [6]): 10.9 upbm affinity estimate (log intensity, higher = more binding, comparable within an allelic series)

GCCGGGAC
binding signal (PAX4 [1]): 9.33 upbm affinity estimate (log intensity, higher = more binding, comparable within an allelic series)
binding signal (PAX4 [2]): 9.39 upbm affinity estimate (log intensity, higher = more binding, comparable within an allelic series)
binding signal (PAX4 [3]): 9.37 upbm affinity estimate (log intensity, higher = more binding, comparable within an allelic series)
binding signal (PAX4 [4]): 9.2 upbm affinity estimate (log intensity, higher = more binding, comparable within an allelic series)
binding signal (PAX4 [5]): 9.2 upbm affinity estimate (log intensity, higher = more binding, comparable within an allelic series)
binding signal (PROP1 [10]): 7.02 upbm affinity estimate (log intensity, higher = more binding, comparable within an allelic series)
binding signal (PROP1 [11]): 6.96 upbm affinity estimate (log intensity, higher = more binding, comparable within an allelic series)
binding signal (PROP1 [12]): 6.46 upbm affinity estimate (log intensity, higher = more binding, comparable within an allelic series)
binding signal (PAX4 [6]): 9.24 upbm affinity estimate (log intensity, higher = more binding, comparable within an allelic series)

CCGCGACC
binding signal (PAX4 [1]): 9.37 upbm affinity estimate (log intensity, higher = more binding, comparable within an allelic series)
binding signal (PAX4 [2]): 9.36 upbm affinity estimate (log intensity, higher = more binding, comparable within an allelic series)
binding signal (PAX4 [3]): 9.36 upbm affinity estimate (log intensity, higher = more binding, comparable within an allelic series)
binding signal (PAX4 [4]): 9.17 upbm affinity estimate (log intensity, higher = more binding, comparable within an allelic series)
binding signal (PAX4 [5]): 9.23 upbm affinity estimate (log intensity, higher = more binding, comparable within an allelic series)
binding signal (PAX4 [6]): 9.24 upbm affinity estimate (log intensity, higher = more binding, comparable within an allelic series)

CTCGCCTC
binding signal (PAX4 [1]): 9.23 upbm affinity estimate (log intensity, higher = more binding, comparable within an allelic series)
binding signal (PAX4 [2]): 9.21 upbm affinity estimate (log intensity, higher = more binding, comparable within an allelic series)
binding signal (PAX4 [3]): 9.24 upbm affinity estimate (log intensity, higher = more binding, comparable within an allelic series)
binding signal (PAX4 [4]): 9.31 upbm affinity estimate (log intensity, higher = more binding, comparable within an allelic series)
binding signal (PAX4 [5]): 9.3 upbm affinity estimate (log intensity, higher = more binding, comparable within an allelic series)
binding signal (PAX4 [6]): 9.28 upbm affinity estimate (log intensity, higher = more binding, comparable within an allelic series)

AGCGCTGC
binding signal (PAX4 [1]): 9.36 upbm affinity estimate (log intensity, higher = more binding, comparable within an allelic series)
binding signal (PAX4 [2]): 9.27 upbm affinity estimate (log intensity, higher = more binding, comparable within an allelic series)
binding signal (PAX4 [3]): 9.34 upbm affinity estimate (log intensity, higher = more binding, comparable within an allelic series)
binding signal (PAX4 [4]): 9.36 upbm affinity estimate (log intensity, higher = more binding, comparable within an allelic series)
binding signal (PAX4 [5]): 9.24 upbm affinity estimate (log intensity, higher = more binding, comparable within an allelic series)
binding signal (PAX4 [6]): 9.35 upbm affinity estimate (log intensity, higher = more binding, comparable within an allelic series)

GGCGCGAC
binding signal (PAX4 [1]): 9.13 upbm affinity estimate (log intensity, higher = more binding, comparable within an allelic series)
binding signal (PAX4 [2]): 9.13 upbm affinity estimate (log intensity, higher = more binding, comparable within an allelic series)
binding signal (PAX4 [3]): 9.1 upbm affinity estimate (log intensity, higher = more binding, comparable within an allelic series)
binding signal (PAX4 [4]): 9.14 upbm affinity estimate (log intensity, higher = more binding, comparable within an allelic series)
binding signal (PAX4 [5]): 9.06 upbm affinity estimate (log intensity, higher = more binding, comparable within an allelic series)
binding signal (PAX4 [6]): 9.21 upbm affinity estimate (log intensity, higher = more binding, comparable within an allelic series)

Reference: article PMC11006913
